This is an account of results in publication PMC4081100, “A DNA-binding-site landscape and regulatory network analysis for NAC transcription factors in Arabidopsis thaliana”.

Holding throughout (experiment): universal protein binding microarray (PBM); transcription factors of Arabidopsis thaliana; high values mean tight binding
Common to all, as to conditions: protein: recombinant; tags: GST; chain copies: 2; dsDNA, one strand shown

Assay [1] deals with T1, GST-ANAC092(1-176) (Arabidopsis thaliana, UniProt Q9FKA0 1-176).
T1 sequence: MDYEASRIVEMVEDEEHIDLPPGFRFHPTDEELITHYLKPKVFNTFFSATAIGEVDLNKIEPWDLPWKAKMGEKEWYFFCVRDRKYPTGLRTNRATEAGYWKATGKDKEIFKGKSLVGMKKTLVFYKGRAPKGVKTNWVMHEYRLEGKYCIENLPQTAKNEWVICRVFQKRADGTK
A digest of the protocol:
(§1)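 Protein amounts were determined by A280 or anti-GST western blot after glutathione–Sepharose 4B purification of GST-tagged proteins induced in cells, with zinc acetate included for zinc-finger proteins. Duplicate runs at 200 to 500 nM final were done on custom all-10-mer Agilent 4 × 180K arrays made double-stranded by primer extension. The normalised enrichment score (E-score) over gapped and ungapped 8-mers is the measure of binding.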

The target in assay [2] is T2, GST-ANAC019 NAC domain (Arabidopsis thaliana, UniProt Q9C932 14-162).
T2 sequence: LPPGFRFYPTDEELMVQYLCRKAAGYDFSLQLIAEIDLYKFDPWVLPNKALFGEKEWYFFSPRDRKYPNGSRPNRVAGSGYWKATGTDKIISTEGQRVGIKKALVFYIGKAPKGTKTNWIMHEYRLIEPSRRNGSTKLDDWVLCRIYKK
Summed up: as §1

Assay [3] deals with T3, GST-ANAC055(1-171) (Arabidopsis thaliana, UniProt Q9LDY8 1-171).
T3 sequence: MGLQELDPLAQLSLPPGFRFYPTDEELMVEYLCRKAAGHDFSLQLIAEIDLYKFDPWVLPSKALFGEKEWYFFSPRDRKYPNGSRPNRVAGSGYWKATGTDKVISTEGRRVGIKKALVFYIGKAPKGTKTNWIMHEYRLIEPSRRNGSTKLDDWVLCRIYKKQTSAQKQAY
A digest of the protocol:
as §1

Assay [4] deals with T4, GST-ATAF1 NAC domain (Arabidopsis thaliana, UniProt Q39013 7-158).
T4 sequence: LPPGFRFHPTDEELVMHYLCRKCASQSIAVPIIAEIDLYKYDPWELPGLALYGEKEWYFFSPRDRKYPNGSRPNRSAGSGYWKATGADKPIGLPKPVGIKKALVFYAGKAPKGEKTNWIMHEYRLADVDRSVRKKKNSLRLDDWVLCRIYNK
A digest of the protocol:
as §1

For assay [5], the target named is T5, GST-ANAC092(1-285) full length (Arabidopsis thaliana, UniProt Q9FKA0 1-285).
T5 sequence: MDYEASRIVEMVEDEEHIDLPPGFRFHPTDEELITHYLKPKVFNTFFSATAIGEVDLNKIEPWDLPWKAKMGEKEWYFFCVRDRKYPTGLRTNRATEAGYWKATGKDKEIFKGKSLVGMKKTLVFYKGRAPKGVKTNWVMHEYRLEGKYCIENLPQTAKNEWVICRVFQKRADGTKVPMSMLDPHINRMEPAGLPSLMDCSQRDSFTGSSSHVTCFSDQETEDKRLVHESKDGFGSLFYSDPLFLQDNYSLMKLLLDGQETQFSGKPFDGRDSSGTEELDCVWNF
Summed up:
as §1

Assay [6] has as its target T6, GST-NAP(1-166) (Arabidopsis thaliana, UniProt O49255 1-166).
T6 sequence: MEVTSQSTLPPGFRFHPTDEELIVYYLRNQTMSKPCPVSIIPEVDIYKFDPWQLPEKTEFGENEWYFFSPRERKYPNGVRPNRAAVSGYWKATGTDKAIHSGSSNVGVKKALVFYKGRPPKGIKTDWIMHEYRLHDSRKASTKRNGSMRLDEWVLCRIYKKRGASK
Summed up: as §1

Assay [7] concerns the target T7, GST-NST2(1-184) (Arabidopsis thaliana, UniProt Q9M274 1-184).
T7 sequence: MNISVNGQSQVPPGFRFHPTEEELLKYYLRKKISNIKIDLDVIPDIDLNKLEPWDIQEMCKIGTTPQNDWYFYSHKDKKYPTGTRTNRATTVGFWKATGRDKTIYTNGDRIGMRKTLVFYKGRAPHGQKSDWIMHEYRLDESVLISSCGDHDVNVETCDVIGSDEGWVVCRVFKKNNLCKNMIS
A digest of the protocol: as §1

In assay [8] the target is T8, GST-NTL8 NAC domain (Arabidopsis thaliana, UniProt Q9XIN7 14-156).
T8 sequence: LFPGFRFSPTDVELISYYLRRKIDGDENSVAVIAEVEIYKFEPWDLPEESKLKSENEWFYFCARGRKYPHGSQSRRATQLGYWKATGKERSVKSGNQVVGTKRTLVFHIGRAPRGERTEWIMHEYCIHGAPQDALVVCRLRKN
A digest of the protocol: as §1

Assay [9] has as its target T9, GST-SND1(1-203) (Arabidopsis thaliana, UniProt Q9LPI7 1-203).
T9 sequence: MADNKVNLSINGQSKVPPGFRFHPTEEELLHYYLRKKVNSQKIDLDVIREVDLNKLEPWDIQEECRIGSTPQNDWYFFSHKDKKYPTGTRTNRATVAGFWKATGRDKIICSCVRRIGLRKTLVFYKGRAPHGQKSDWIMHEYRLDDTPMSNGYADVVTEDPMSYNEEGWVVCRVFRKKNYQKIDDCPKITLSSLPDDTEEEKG
A digest of the protocol: as §1

For assay [10], the target named is T10, GST-VND3 NAC domain (Arabidopsis thaliana, UniProt Q9FH59 12-162).
T10 sequence: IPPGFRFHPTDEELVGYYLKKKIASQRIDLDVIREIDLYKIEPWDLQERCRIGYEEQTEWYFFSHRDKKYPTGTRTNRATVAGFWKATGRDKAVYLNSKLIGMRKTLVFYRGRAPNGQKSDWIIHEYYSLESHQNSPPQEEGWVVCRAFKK
A digest of the protocol: as §1

The target in assay [11] is T11, GST-VND7 NAC domain (Arabidopsis thaliana, UniProt Q9C8W9 9-158).
T11 sequence: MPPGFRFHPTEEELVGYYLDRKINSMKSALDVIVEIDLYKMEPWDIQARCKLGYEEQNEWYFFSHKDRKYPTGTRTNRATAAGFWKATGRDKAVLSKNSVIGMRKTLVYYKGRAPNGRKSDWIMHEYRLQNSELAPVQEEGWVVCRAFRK
A digest of the protocol: as §1

As to AACACGTT, the binding signal in assay [1] was 0.375 E-score; in assay [2], 0.262 E-score; in [3], 0.284 E-score; in assay [4], 0.228 E-score; in assay [5] it was 0.426 E-score; in assay [6], 0.259 E-score. Moreover, the binding signal in assay [7] was found to be 0.222 E-score; in [8], 0.132 E-score; in assay [9], 0.202 E-score; in [10], 0.281 E-score; in assay [11], 0.203 E-score.
On to ACGGCACC, for which the binding signal in assay [1] was found to be 0.406 E-score; in assay [2], 0.425 E-score; in assay [3], 0.358 E-score; in assay [4], 0.375 E-score; in assay [5], 0.452 E-score; in [6], 0.381 E-score. The binding signal in assay [7] was 0.0937 E-score; in assay [9], 0.237 E-score; in [10] it was 0.318 E-score; in assay [11], 0.333 E-score.
As for ACGGAACT, the binding signal in assay [1] was 0.292 E-score; in assay [2], 0.468 E-score; in assay [3], 0.438 E-score; in assay [4], 0.392 E-score; in [5], 0.277 E-score; in assay [6], 0.452 E-score. Moreover, the binding signal in assay [7] was found to be 0.159 E-score; in assay [8], 0.109 E-score; in [9] it was 0.178 E-score; in assay [10] it was 0.417 E-score; in assay [11], 0.445 E-score.
As for ACGCTAAC, the binding signal in assay [1] came to 0.43 E-score; in [2], 0.143 E-score; in assay [3], 0.0694 E-score; in assay [4] it was 0.142 E-score; in assay [5], 0.457 E-score; in [6], 0.0585 E-score. Moreover, the binding signal in assay [7] was found to be 0.289 E-score; in assay [9], 0.454 E-score; in assay [10] it was 0.127 E-score; in assay [11], 0.113 E-score.
With GTAACGTA, the binding signal in [1] amounted to 0.451 E-score; in assay [2], 0.367 E-score; in assay [3], 0.189 E-score; in assay [4], 0.322 E-score; in assay [5], 0.467 E-score; in assay [6], 0.315 E-score. For the same sequence, the binding signal in assay [7] worked out at 0.321 E-score; in assay [8], 0.13 E-score; in assay [9], 0.489 E-score; in [10], 0.338 E-score; in assay [11], 0.402 E-score.
For ACACGGCA, the binding signal in assay [1] amounted to 0.481 E-score; in assay [2], 0.485 E-score; in assay [3] it was 0.479 E-score; in assay [4] it was 0.446 E-score; in [5], 0.481 E-score; in assay [6], 0.457 E-score. Moreover, the binding signal was found to be 0.245 E-score in assay [7]; 0.0652 E-score in [8]; 0.148 E-score in assay [9]; 0.463 E-score in assay [10]; 0.481 E-score in [11].
In the case of GTGCCGTA, the binding signal is 0.427 E-score in assay [1]; 0.467 E-score in assay [2]; 0.432 E-score in assay [3]; 0.413 E-score in [4]; 0.449 E-score in [5]; 0.412 E-score in [6]. Also, the binding signal in [7] worked out at 0.263 E-score; in [8] it was 0.102 E-score; in [9], 0.377 E-score; in assay [10] it was 0.443 E-score; in assay [11] it was 0.453 E-score.
